Results: PubChem BioAssay (EPA / NIEHS)
Calls of active or inactive are those of the source. The calls were made as follows: active = hit-call score of the fitted dose curve at least 0.9, where 1 is the maximum; inactive = score below 0.9. Peptide text beside a SMILES is read from it.

Assays:
[1] = ATG_M_61_CIS: Attagene CIS-FACTORIAL HepG2 Assay for M61 Transcription Factor (Internal Marker) (AID 2282937); conditions: HepG2 Attagene CIS-FACTORIAL M61 internal marker reporter; actives raise or lower the signal
Method in brief: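 Cells were transfected with reporter units under cis-regulatory promoters, treated with chemicals for 24 h, then lysed for RNA. Reporter transcripts were quantified by RT-PCR and capillary electrophoresis, and activity was fitted bidirectionally against DMSO.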

[2] = ATG_EGR_CIS: Attagene CIS-FACTORIAL HepG2 Assay for human Early Growth Response 1 (EGR1) (AID 2282938); conditions: HepG2 Attagene CIS-FACTORIAL EGR reporter mRNA; actives raise or lower the signal
Method in brief: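 Endogenous TF activity in HepG2 liver cells was gauged through cis-promoter reporter constructs transiently transfected. After 24 h dosing, reporter mRNA was quantified by RT-PCR and capillary electrophoresis, and curves fitted in both directions versus DMSO.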

[3] = ATG_M_19_CIS: Attagene CIS-FACTORIAL HepG2 Assay for M19 Transcription Factor (Internal Marker) (AID 2282939); conditions: HepG2 Attagene CIS-FACTORIAL M19 internal marker reporter; actives raise or lower the signal
Method in brief: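 Transfect HepG2 with MRTU reporter library → dose chemical, 24 h → isolate total RNA, reverse-transcribe with oligo(dT) → PCR, 6-FAM label, HpaI cut (2 h, 37 C) → capillary electrophoresis. Bidirectional fit vs DMSO.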

[4] = ATG_ERE_CIS: Attagene CIS-FACTORIAL HepG2 Assay for Estrogen Response Element (ERE) (AID 2282940); conditions: HepG2 ERE cis-reporter, Attagene RNA transcript; actives raise or lower the signal
Method in brief: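 Transient MRTU transfection of human HepG2; cis-element promoters; 24 h dosing; total RNA → RT (oligo dT) → PCR → 6-FAM primer extension → HpaI digest → CE fluorescence. Bidirectional fit, DMSO baseline.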

[5] = ATG_Ets_CIS: Attagene CIS-FACTORIAL HepG2 Assay for human Erythroblast Transformation Specific (ETS) (AID 2282941); conditions: HepG2 ETS cis-reporter transcription, actives raise or lower the signal
Method in brief: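 RT-PCR/capillary electrophoresis fluorescence read-out of reporter mRNA; HepG2 transient multi-reporter transfection; 24 h compound exposure; gain or loss of signal fitted bidirectionally relative to DMSO.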

[6] = biological target: Hepatocyte nuclear factor 3-beta (Homo sapiens) (UniProt Q9Y261); test: ATG_FoxA2_CIS: Attagene CIS-FACTORIAL HepG2 Assay for human Forkhead box A2 (FOXA2) (AID 2282942); conditions: HepG2 cis-reporter transcription factor activity, 24 h; actives raise or lower the signal
Method in brief: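 Endogenous transcription factor activity was read in HepG2 cells carrying transiently transfected cis-promoter reporter units. After 24 h dosing, reporter mRNA was quantified by RT-PCR and capillary electrophoresis, and values fitted bidirectionally versus DMSO.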

[7] = ATG_FoxO_CIS: Attagene CIS-FACTORIAL HepG2 Assay for human Forkhead box O (FoxO) (AID 2282943); conditions: HepG2 Attagene cis-reporter, FoxO element, mRNA; actives raise or lower the signal
Method in brief: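 Transfected HepG2 reporter cells exposed to test chemical for 24 h; reporter RNA measured by reverse transcription, PCR and fluorescent capillary electrophoresis; curves fitted for increases and decreases against DMSO.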

[8] = ATG_GATA_CIS: Attagene CIS-FACTORIAL HepG2 Assay for human GATA Binding Protein (AID 2282944); conditions: HepG2 GATA cis-element reporter, Attagene multiplex mRNA; actives raise or lower the signal
Method in brief: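 Transient MRTU transfection, HepG2, 24 h compound exposure. Total RNA → oligo(dT) RT → PCR → 6-FAM primer extension → HpaI cut → CE. Bidirectional fit vs DMSO.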

[9] = ATG_E_Box_CIS: Attagene CIS-FACTORIAL HepG2 Assay for human Enhancer Box (E-box) (AID 2282936); conditions: HepG2 E-box cis-reporter transcription, actives raise or lower the signal
Method in brief: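 In this cell-based setup, HepG2 cells bearing transfected promoter-driven reporter units were exposed to chemicals for 24 h; reporter transcripts were amplified, 6-FAM-labelled, cut with HpaI and sized by capillary electrophoresis.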

Measured: AC50

Sequence of Hepatocyte nuclear factor 3-beta (Homo sapiens) (Q9Y261 whole entry, looked up): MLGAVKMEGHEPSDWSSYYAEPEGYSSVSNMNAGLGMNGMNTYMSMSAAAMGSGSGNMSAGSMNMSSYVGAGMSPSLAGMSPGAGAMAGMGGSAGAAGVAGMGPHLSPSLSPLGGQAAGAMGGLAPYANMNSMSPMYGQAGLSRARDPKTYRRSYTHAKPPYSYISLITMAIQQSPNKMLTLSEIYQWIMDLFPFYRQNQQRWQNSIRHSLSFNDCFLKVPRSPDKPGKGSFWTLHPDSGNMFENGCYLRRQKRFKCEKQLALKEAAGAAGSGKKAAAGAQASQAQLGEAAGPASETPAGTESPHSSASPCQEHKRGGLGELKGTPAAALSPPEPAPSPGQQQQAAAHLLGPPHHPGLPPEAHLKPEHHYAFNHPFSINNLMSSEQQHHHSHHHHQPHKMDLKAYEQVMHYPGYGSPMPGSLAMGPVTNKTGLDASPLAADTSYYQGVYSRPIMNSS

C=C(C)C(=O)OCCOC(=O)C(=C)C
inactive: [1] | [2] | [3] | [4] | [5] | [6] | [7] | [8]

COC(=O)[C@H](Cc1ccccc1)NC(=O)[C@@H](N)CC(=O)O (H-Asp-Phe-OMe)
active: [4] 42.1 µM
inactive: [9] | [2] | [3] | [5] | [6] | [7] | [8]

CC(=O)/C=C/C1C(C)=CCCC1(C)C (stereo not given)
inactive: [9] | [1] | [2] | [3] | [5] | [6] | [7] | [8]

CC(C)=NNC(N)=S
inactive: [1] | [2] | [3] | [4] | [5] | [6] | [7] | [8]

CC1=CCC2CC1C2(C)C (stereo not given)
inactive: [9] | [1] | [2] | [3] | [4] | [5] | [6] | [7] | [8]

C1CCSC1
inactive: [9] | [1] | [2] | [3] | [4] | [5] | [6] | [7] | [8]

CCC(C)N (stereo not given)
inactive: [2] | [3] | [4] | [5] | [6] | [7] | [8]

Oc1ccc(/C=C/c2cc(O)cc(O)c2)cc1
inactive: [9] | [1] | [2] | [3] | [6] | [7] | [8]
active: [4] 6.81 µM | [5] 153 µM

OCCCc1ccccc1
inactive: [9] | [1] | [2] | [3] | [4] | [5] | [6] | [7] | [8]

CCc1occc(=O)c1O
inactive: [1] | [2] | [3] | [4] | [5] | [6] | [7] | [8]

CC1=CCC(C(C)C)C=C1 (stereo not given)
inactive: [9] | [1] | [2] | [3] | [5] | [6] | [7] | [8]

O=C(C=Cc1ccccc1)OCCc1ccccc1
active: [4] 32.7 µM
inactive: [9] | [1] | [2] | [3] | [5] | [6] | [7] | [8]

Nc1ccc(O)c([N+](=O)[O-])c1
inactive: [9] | [1] | [2] | [3] | [4] | [5] | [6] | [7] | [8]

Cc1cccc(C(C)(C)C)c1O
inactive: [9] | [1] | [2] | [3] | [4] | [5] | [6] | [7] | [8]

O=C(Cl)c1ccc(C(=O)Cl)cc1
inactive: [9] | [1] | [2] | [3] | [4] | [5] | [6] | [7] | [8]

CCCCCCCCCCCCCc1ccccc1
inactive: [3] | [4] | [6] | [7] | [8]

CC(C)CCOCc1ccccc1
inactive: [9] | [1] | [2] | [3] | [4] | [5] | [6] | [7] | [8]

CCCCCCCCCCCC(=O)N(C)CC(=O)O
active: [4] 14.3 µM
inactive: [9] | [1] | [2] | [3] | [5] | [6] | [7] | [8]

O=C(O)CCC(=O)O
inactive: [9] | [1] | [3] | [4] | [5] | [6] | [7] | [8]

COC(=O)CC(C)CCC=C(C)C (stereo not given)
inactive: [1] | [3] | [4] | [5] | [6] | [7] | [8]
